Results filed as inconclusive are left out. The source made the active and inactive calls. Calls follow the shape of the dose curve; as a rule, active = well fitted inhibition curve with a large enough effect; inconclusive = small, poorly fitted or top-dose-only effect; inactive = flat fitted curve, though single readings scatter.
Legend:
Experiment in all cases: qHTS profiling for inhibitors of Plasmodium falciparum proliferation (AID 504749); also: nearly all actives have a fitted effect of over 60% in size
AA1029 = details: P. falciparum in erythrocytes, SYBR Green DNA, 72 h; series mostly up to 28.7 µM
Outline: (§1)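 P. falciparum-infected erythrocytes (0.3% parasitemia, 2.5% hematocrit) incubated with compound 72 h at 37 C, 5% CO2. Parasite DNA detected by SYBR Green after lysis, overnight at room temperature; normalised to 0.29 uM artemisinin and DMSO.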

C2A = details: P. falciparum in erythrocytes, SYBR Green DNA, 72 h; series mostly up to 28.7 µM
Outline: as §1

CP191 = details: P. falciparum in erythrocytes, SYBR Green DNA, 72 h; series mostly up to 28.7 µM
Outline: as §1

CP211 = details: P. falciparum in erythrocytes, SYBR Green DNA, 72 h; series mostly up to 28.7 µM
Outline: as §1

CP215 = details: P. falciparum in erythrocytes, SYBR Green DNA, 72 h; series mostly up to 28.7 µM
Outline: as §1

CP217 = details: P. falciparum in erythrocytes, SYBR Green DNA, 72 h; series mostly up to 28.7 µM
Outline: as §1

CP250 = details: P. falciparum in erythrocytes, SYBR Green DNA, 72 h; series mostly up to 12.8 µM
Outline: as §1

CP252 = details: P. falciparum in erythrocytes, SYBR Green DNA, 72 h; series mostly up to 12.8 µM
Outline: as §1

CP256 = details: P. falciparum in erythrocytes, SYBR Green DNA, 72 h; series mostly up to 28.7 µM
Outline: as §1

CP291 = details: P. falciparum in erythrocytes, SYBR Green DNA, 72 h; series mostly up to 28.7 µM
Outline: as §1

CP315 = details: P. falciparum in erythrocytes, SYBR Green DNA, 72 h; series mostly up to 28.7 µM
Outline: as §1

CP329 = details: P. falciparum in erythrocytes, SYBR Green DNA, 72 h; series mostly up to 28.7 µM
Outline: as §1

CP335 = details: P. falciparum in erythrocytes, SYBR Green DNA, 72 h; series mostly up to 12.8 µM
Outline: as §1

FAB9 = details: P. falciparum in erythrocytes, SYBR Green DNA, 72 h; series mostly up to 28.7 µM
Outline: as §1

JCK = details: P. falciparum in erythrocytes, SYBR Green DNA, 72 h; series mostly up to 28.7 µM
Outline: as §1

N140 = details: P. falciparum in erythrocytes, SYBR Green DNA, 72 h; series mostly up to 28.7 µM
Outline: as §1

P93_24 = details: P. falciparum in erythrocytes, SYBR Green DNA, 72 h; series mostly up to 28.7 µM
Outline: as §1

PC15 = details: P. falciparum in erythrocytes, SYBR Green DNA, 72 h; series mostly up to 28.7 µM
Outline: as §1

SC27B = details: P. falciparum in erythrocytes, SYBR Green DNA, 72 h; series mostly up to 28.7 µM
Outline: as §1

TAB165 = details: P. falciparum in erythrocytes, SYBR Green DNA, 72 h; series mostly up to 28.7 µM
Outline: as §1

Measured: Potency

COc1cc2c(cc1OC)[C@@]13CCN4CC5=CCOC6CC(=O)N2C1[C@H]6[C@@H]5C[C@@H]43 (stereo not given in full)
inactive: all assays above

O=c1ccc2cc(O[C@H]3O[C@@H](CO)[C@@H](O)[C@@H](O)[C@@H]3O)c(O)cc2o1
inactive: all assays above

CC([C@H](O)c1ccccc1)N(C)C (stereo not given in full)
inactive: all assays above

CNc1ccc(C(=O)CC(O)CCC(C)C2OC(=O)CC(O)CC(=O)CC(O)CC(O)CC(O)CC(O)CC3(O)CC(O)C(C(=O)OC)C(CC(O[C@@H]4OC(C)C(O)C(N)C4O)/C=C/C=C/C=C/C=C/C=C/C=C/C=C/C2C)O3)cc1 (stereo not given in full)
inactive: all assays above

CNC(C)[C@@H](O)c1ccccc1 (stereo not given in full)
inactive: all assays above

Reference: PubChem BioAssay (NCATS)
